Source: PubChem BioAssay (NCI)
This is part of a sample that, as a whole, favours compounds with a hit. Of some 83,000 tested, about 20% had one in any assay.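 Testing used 96-well plates and a 48-hour single-concentration exposure. Example: -40 means 40% of the starting cells died.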 Values without a mark were called inactive. Calls of active or inactive are those of the source. The calls were made as follows: active = growth percent below 10; inactive = the rest.

These molecules were tested on HCT-116 colon (assay: NCI-60 one-dose screen, 48 h (100 = growth as untreated, 0 = no growth, -100 = all killed)). Details: 10 µM unless noted.

| SMILES | growth |
| --- | --- |
| COc1ccc2oc3c4[nH]c5ccccc5c4c4c(c3c2c1)C(=O)N(O)C4=O | 104% |
| O=S(=O)(NCCCNc1nccc(-n2cnc3ccccc32)n1)c1ccc(F)cc1 | 58.7% |
| CCNC(=O)Oc1ccc(/C(=C(/C)c2ccc(Cl)cc2)c2ccc(OCCN(C)C)cc2)cc1 | 43% |
| Oc1ccc(CSc2nnc(-c3ccc(Oc4ccccc4)cc3)n2-c2ccccc2)c2cccnc12 | 14.5% |
| Fc1ccc(-c2cc3nc(C(Cl)Cl)nc(-c4cccs4)n3n2)cc1 | -2.24% (active) |
| Fc1ccccc1/C=C(/C1=NCCN1)n1cnc2ccccc21 | 98.7% |
| COc1ccc2c(c1)c(-c1nn3c(=O)cc(-c4ccccc4)nc3s1)cn2C | 22.7% |
| O=C1c2cc(Br)ccc2-n2c1nc1cc(Br)ccc1c2=O | 81.8% |
| CCOC(=O)C1=C(C)Nc2nnc(Nc3ccccc3)n2C1c1ccccc1 (stereo unspecified) | 7.91% (active) |
| CCc1ccc(NC(=O)N[C@@H](Cc2cccc(C)c2)C(=O)N[C@@H]2C(=O)N3CCC[C@H]3C(=O)N3CCCC[C@H]3C(=O)N[C@@H](CO)C(=O)N3C[C@H](C)C[C@H]3C(=O)O[C@H]2C)c(F)c1 | 11.8% |
| COc1ccc(-c2cc(-c3cccc4ccccc34)n3c(n2)nc2ccccc23)cc1OC | 31.5% |
| COc1cc2oc(-c3cccc(NC(=O)c4cc(NC(=O)[C@H](C)N)ccc4Cl)c3)cc(=O)c2c(OC)c1OC | 94.9% |
| CC(=O)c1ccc(NC(=O)COc2ccc(C3SCC(=O)N3c3ccc(Br)cc3)cc2)cc1 (stereo unspecified) | 91% |
| O=C(O)CNS(=O)(=O)c1ccc(Oc2ccc(S(=O)(=O)NCC(=O)O)cc2)cc1 | 103% |
| C/C(=C(/C)C1CC1CCN(C(=O)c1ccc([N+](=O)[O-])cc1)S(=O)(=O)c1ccc(C)cc1)C1CCCCC1 (stereo unspecified) | 89.9% |
| COCCOc1ccc(-c2csc(NC(=O)CN3CCN(CCO)CC3)n2)cc1NS(=O)(=O)c1cccc2c(N(C)C)cccc12 | 10.8% |
| CCN1C/C(=N\S(=O)(=O)c2ccccc2)N(CC)C1=S | 91.5% |
| Cc1ccc(C2CC(c3ccc(Nc4nc(NCCO)nc(Nc5ccc(Cl)cc5)n4)cc3)=Nc3c(N)nc(N)nc3N2)cc1 (stereo unspecified) | -97% (active) |
| CSc1nccc(-c2c(-c3ccc(F)c(OCc4ccc(F)cc4)c3)nc3sccn23)n1 | 51.3% |

| SMILES | growth |
| --- | --- |
| Clc1ccccc1/C=C/c1nn2c(-c3ccncc3)nnc2s1 | 96.5% |
| O=S(=O)(Nc1ccc(-n2cnc3cc(-c4ccc(O)cc4)ccc32)cc1)C1CC1 | 92.7% |
| COc1cc2c3c(n(CCCNC4CCCCC4)c(=O)c2cc1OC)-c1cc2c(cc1C3=O)OCO2 | -72.3% (active) |
| CCOc1ccc2nc(NC(=O)Nc3ccccc3C)sc2c1 | 39.8% |
| CS(=O)(=O)c1ccc(-c2nn(-c3ccccc3)cc2/C=N/NC(=O)c2ccncc2)cc1 | 107% |
| Oc1ccc(CSc2nnc(-c3ccccc3)n2-c2ccccc2)c2cccnc12 | 10.8% |
| O=C(c1ccc(O)cc1)[C@@H]1[C@@H]2CCCN2[C@@]2(C(=O)N(C(=O)c3ccc(F)cc3)c3ccccc32)[C@H]1c1ccc(F)cc1 | 91.4% |
| CNC(=O)c1c(NC(=O)c2ccc(F)cc2F)sc2c1CCC(=O)C2 | 7% (active) |
| Nc1n[nH]c2cccc(C#Cc3cccc(NC(=O)c4cccc(OC(F)(F)F)c4)c3)c12 | 21.7% |
| Cc1cn(-c2cc(NC(=O)c3cncc(C#Cc4cnc5ccc(OCCCS(C)(=O)=O)nn45)c3)cc(C(F)(F)F)c2)cn1 | 3.57% (active) |
| COc1c([C@@H](CC(C)C)OC(C)=O)ccc2c1C(=O)OCc1cc(C)cc(O)c1O2 | 12.3% |
| COc1cc(C(=O)C[n+]2ccc3ccccc3c2)cc(OC)c1OC | 95.9% |
| COc1ccc(CCN2C(=O)CSC2=S)cc1OC | 99.6% |
| C/C(=N\NC(=O)CSc1nc2sc3c(c2c(=O)n1-c1ccccc1)CCC(C)C3)c1ccc(Cl)cc1 (stereo unspecified) | 26.6% |
| Cn1nc(Nc2ccccc2)c(C(=O)NN)c1N | 113% |
| N/C(=N\c1nc2c(Cl)cccc2s1)C(Cl)(Cl)Cl | 69.7% |
| COc1cc(O)c2c(c1)/C=C/C[C@H](O)[C@H](O)C(=O)/C=C\C[C@H](C)OC2=O | -16.3% (active) |
| CCCCCCNC(=O)Oc1ccc(/C(=C(/C)c2ccccc2)c2ccc(OCCN(C)C)cc2)cc1 | 22.6% |
| CS(=O)c1nccc(-c2c(-c3ccc(F)c(OCc4ccc(F)cc4)c3)nc3sccn23)n1 (stereo unspecified) | 19.7% |

The molecules below were run on HCC-2998 colon in the same assay as above. Details: 10 µM unless noted.

| SMILES | growth |
| --- | --- |
| COc1ccc2oc3c4[nH]c5ccccc5c4c4c(c3c2c1)C(=O)N(O)C4=O | 101% |
| O=S(=O)(NCCCNc1nccc(-n2cnc3ccccc32)n1)c1ccc(F)cc1 | 102% |
| CCNC(=O)Oc1ccc(/C(=C(/C)c2ccc(Cl)cc2)c2ccc(OCCN(C)C)cc2)cc1 | 81.2% |
| Oc1ccc(CSc2nnc(-c3ccc(Oc4ccccc4)cc3)n2-c2ccccc2)c2cccnc12 | 30.3% |
| Fc1ccc(-c2cc3nc(C(Cl)Cl)nc(-c4cccs4)n3n2)cc1 | -61.5% (active) |
| Fc1ccccc1/C=C(/C1=NCCN1)n1cnc2ccccc21 | 102% |
| COc1ccc2c(c1)c(-c1nn3c(=O)cc(-c4ccccc4)nc3s1)cn2C | 75.2% |
| O=C1c2cc(Br)ccc2-n2c1nc1cc(Br)ccc1c2=O | 108% |
| CCOC(=O)C1=C(C)Nc2nnc(Nc3ccccc3)n2C1c1ccccc1 (stereo unspecified) | 105% |
| CCc1ccc(NC(=O)N[C@@H](Cc2cccc(C)c2)C(=O)N[C@@H]2C(=O)N3CCC[C@H]3C(=O)N3CCCC[C@H]3C(=O)N[C@@H](CO)C(=O)N3C[C@H](C)C[C@H]3C(=O)O[C@H]2C)c(F)c1 | 23.9% |
| COc1ccc(-c2cc(-c3cccc4ccccc34)n3c(n2)nc2ccccc23)cc1OC | 72% |
| COc1cc2oc(-c3cccc(NC(=O)c4cc(NC(=O)[C@H](C)N)ccc4Cl)c3)cc(=O)c2c(OC)c1OC | 100% |
| CC(=O)c1ccc(NC(=O)COc2ccc(C3SCC(=O)N3c3ccc(Br)cc3)cc2)cc1 (stereo unspecified) | 103% |
| O=C(O)CNS(=O)(=O)c1ccc(Oc2ccc(S(=O)(=O)NCC(=O)O)cc2)cc1 | 105% |
| C/C(=C(/C)C1CC1CCN(C(=O)c1ccc([N+](=O)[O-])cc1)S(=O)(=O)c1ccc(C)cc1)C1CCCCC1 (stereo unspecified) | 112% |
| COCCOc1ccc(-c2csc(NC(=O)CN3CCN(CCO)CC3)n2)cc1NS(=O)(=O)c1cccc2c(N(C)C)cccc12 | 91.3% |
| CCN1C/C(=N\S(=O)(=O)c2ccccc2)N(CC)C1=S | 98.4% |
| Cc1ccc(C2CC(c3ccc(Nc4nc(NCCO)nc(Nc5ccc(Cl)cc5)n4)cc3)=Nc3c(N)nc(N)nc3N2)cc1 (stereo unspecified) | -65.3% (active) |
| CSc1nccc(-c2c(-c3ccc(F)c(OCc4ccc(F)cc4)c3)nc3sccn23)n1 | 93.4% |

| SMILES | growth |
| --- | --- |
| Clc1ccccc1/C=C/c1nn2c(-c3ccncc3)nnc2s1 | 101% |
| O=S(=O)(Nc1ccc(-n2cnc3cc(-c4ccc(O)cc4)ccc32)cc1)C1CC1 | 103% |
| COc1cc2c3c(n(CCCNC4CCCCC4)c(=O)c2cc1OC)-c1cc2c(cc1C3=O)OCO2 | 73.3% |
| CCOc1ccc2nc(NC(=O)Nc3ccccc3C)sc2c1 | 81.4% |
| CS(=O)(=O)c1ccc(-c2nn(-c3ccccc3)cc2/C=N/NC(=O)c2ccncc2)cc1 | 102% |
| Oc1ccc(CSc2nnc(-c3ccccc3)n2-c2ccccc2)c2cccnc12 | 26.9% |
| O=C(c1ccc(O)cc1)[C@@H]1[C@@H]2CCCN2[C@@]2(C(=O)N(C(=O)c3ccc(F)cc3)c3ccccc32)[C@H]1c1ccc(F)cc1 | 108% |
| CNC(=O)c1c(NC(=O)c2ccc(F)cc2F)sc2c1CCC(=O)C2 | 13.5% |
| Nc1n[nH]c2cccc(C#Cc3cccc(NC(=O)c4cccc(OC(F)(F)F)c4)c3)c12 | 38% |
| Cc1cn(-c2cc(NC(=O)c3cncc(C#Cc4cnc5ccc(OCCCS(C)(=O)=O)nn45)c3)cc(C(F)(F)F)c2)cn1 | 17.4% |
| COc1c([C@@H](CC(C)C)OC(C)=O)ccc2c1C(=O)OCc1cc(C)cc(O)c1O2 | 35% |
| COc1cc(C(=O)C[n+]2ccc3ccccc3c2)cc(OC)c1OC | 103% |
| COc1ccc(CCN2C(=O)CSC2=S)cc1OC | 111% |
| C/C(=N\NC(=O)CSc1nc2sc3c(c2c(=O)n1-c1ccccc1)CCC(C)C3)c1ccc(Cl)cc1 (stereo unspecified) | 45.4% |
| Cn1nc(Nc2ccccc2)c(C(=O)NN)c1N | 107% |
| N/C(=N\c1nc2c(Cl)cccc2s1)C(Cl)(Cl)Cl | 72.9% |
| COc1cc(O)c2c(c1)/C=C/C[C@H](O)[C@H](O)C(=O)/C=C\C[C@H](C)OC2=O | -41.9% (active) |
| CCCCCCNC(=O)Oc1ccc(/C(=C(/C)c2ccccc2)c2ccc(OCCN(C)C)cc2)cc1 | 69.3% |
| CS(=O)c1nccc(-c2c(-c3ccc(F)c(OCc4ccc(F)cc4)c3)nc3sccn23)n1 (stereo unspecified) | 10.2% |
